High-throughput results from PubChem BioAssay.
HGIII-sPLA2 inh: human group III sPLA2 inhibitors, primary screen, biochemical, QFRET, BODIPY PC-A2 liposome substrate. 370,000 tested, 0.56% active. inhibition, % at 12.2 µM. QFRET BODIPY PC-A2 liposome hydrolysis, fluorescence;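 active = inhibition above mean plus 3 SD of compounds lying within the high and low control bounds, cut at about 19% in these data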;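 note: 0% = median of test compound wells and 100% = no enzyme DMSO wells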
Target sequence (Q9NZ20 whole entry, looked up): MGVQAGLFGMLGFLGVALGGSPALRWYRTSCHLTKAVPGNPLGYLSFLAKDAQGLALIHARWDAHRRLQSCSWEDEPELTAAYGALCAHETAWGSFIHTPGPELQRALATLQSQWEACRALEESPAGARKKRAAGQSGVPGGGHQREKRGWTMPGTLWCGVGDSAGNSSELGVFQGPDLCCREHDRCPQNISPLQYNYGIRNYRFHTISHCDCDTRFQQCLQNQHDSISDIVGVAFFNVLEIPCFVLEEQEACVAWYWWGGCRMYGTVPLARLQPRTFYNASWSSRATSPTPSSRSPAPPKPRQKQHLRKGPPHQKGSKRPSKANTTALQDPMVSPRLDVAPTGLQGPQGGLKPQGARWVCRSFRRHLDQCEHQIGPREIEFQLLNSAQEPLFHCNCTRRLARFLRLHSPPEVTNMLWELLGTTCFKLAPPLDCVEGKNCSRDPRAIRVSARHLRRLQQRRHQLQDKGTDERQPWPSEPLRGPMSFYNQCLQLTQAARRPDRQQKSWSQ
DAGLB inh: DAGLB lipase inhibitors, primary screen, biochemical, fluorescence, HTS | HEK293T DAGLB membrane lysate, EnzChek fluorogenic substrate | inhibition, % at 5.17 µM | 340,000 tested, 0.059% active; in the data active = inhibition above about 34%;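 note: 0% = enzyme with vehicle and 100% = wells lacking enzyme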
PLC-gamma1 inh: PLC-gamma1 enzyme inhibitors, primary screen, biochemical, fluorescence, purified enzyme; fluorogenic substrate; inhibition, % at 12.2 µM; 370,000 tested, 0.84% active; AID 720700, 2013
PLCb3 inh: human PLC-beta3 inhibitors, primary screen, biochemical, fluorescence. AID 720704, 2013. 1-phosphatidylinositol 4,5-bisphosphate phosphodiesterase beta-3 (Homo sapiens), Q01970. Purified PLC-beta3, fluorogenic substrate. 370,000 tested, 0.18% active. inhibition, % at 12.2 µM; in the data active = inhibition above about 11%;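 note: 0% = median of compound wells on plate and 100% = full blocker control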
PLCg1 ctr: PLC-gamma1 enzyme inhibitors, counter-screen for PLC-beta3 inhibitor project, biochemical, fluorescence | purified PLC-gamma1, fluorogenic substrate | 3,300 tested, 3.1% active | inhibition, % at 12.3 µM | shares compounds with PLC-gamma1 inh
PLCb3 confirm: PLC-beta3 inhibitor confirmation, biochemical, fluorescence, purified enzyme; shares compounds with PLC-gamma1 inh; fluorogenic substrate fluorescence; inhibition, % at 12.3 µM; 3,300 tested, 1% active; AID 743261, 2014; in the data active = inhibition above about 11%
* marks the source's active call; other numbers are inactive results; i = inactive; . = not tested or not shown. Shown are actives, neighbours in structure and some others; about 1.5% of the full set was active somewhere. Cut-off read from the data, not from the text of the source, unless noted: active = inhibition above about 9.5%; inactive = the rest.

SMILES | HGIII-sPLA2 inh | DAGLB inh | PLC-gamma1 inh | PLCb3 inh | PLCg1 ctr | PLCb3 confirm
CC(C)(C)c1ccc(S(=O)(=O)N2CCC(C(=O)N3CCN(C4CCCCC4)CC3)CC2)cc1 | -6 | . | 5 | 4 | . | .
COc1ccc(-c2cc(CNC(=O)CN3CCN(C)CC3)on2)cc1 | 8 | -2 | 9.5* | -369 | -7 | -2
CN(Cc1ccco1)S(=O)(=O)c1ccc2c(c1)CCN2C(=O)CC(C)(C)C | -7 | . | -3 | -4 | . | .
CSc1nc2c(c(C(F)(F)F)n1)CC(C)CC2 (stereo not drawn) | 1 | 1 | 9.6* | -3 | 2 | 1
Clc1ccc(-c2csc(Nc3cccnc3)n2)cc1 | 10 | -1 | 10* | 7 | 0 | 0
N#Cc1cccc(CNCC(=O)N2CCC3(CC2)OCCO3)c1 | -5 | . | 1 | 1 | . | .
O=S1(=O)c2c(cccc2N2CCSCC2)Oc2ccccc2CN1Cc1cn(Cc2ccc(Cl)cc2)nn1 | -2 | . | -11 | -11 | . | .
COc1ccc(C2NC(C(=O)O)Cc3c2[nH]c2ccccc32)cc1OC (stereo not drawn) | 2 | 3 | -14 | -16 | . | .
CCOC(=O)NC(=O)CSc1nc2ccc(OCC)cc2[nH]1 | -5 | 3 | -4 | -1 | . | .
Cc1cc2nc(-c3ccc[nH]c3=O)n(Cc3ccc(F)cc3)c2cc1C | -7 | 0 | i | i | . | .
CC(=O)N1CC(C)Oc2ccc(S(=O)(=O)Nc3ccc(Cl)cn3)cc21 (stereo not drawn) | 5 | 1 | 10* | -3 | -6 | -4
Cc1ccc(C2CCC3(CCC(=O)N3CCOC(=O)Nc3ccc(Br)cc3)CC2)cc1 (stereo not drawn) | 4 | . | 0 | 2 | . | .
Cc1cccc(C)c1NC(=O)Cn1nnc(-c2ccncc2)n1 | 3 | . | -2 | 0 | . | .
O=C(Nc1ccc(N2CCN(C(=O)c3cccs3)CC2)c(Cl)c1)c1ccco1 | -1 | 2 | 14* | 3 | -4 | -7
O=C(NCC1CCCO1)C1CCN(S(=O)(=O)c2cc(Cl)ccc2Cl)CC1 (stereo not drawn) | 7 | 0 | 12* | 4 | 0 | 3
O=C(CSc1nnc(COc2ccccc2)n1Cc1ccco1)Nc1ccc2c(c1)OCO2 | -13 | . | 2 | 4 | . | .
COc1ccc(OC)c(S(=O)(=O)NCCCN2CCOCC2)c1 | 1 | 2 | 12* | -2 | -7 | -1
Cc1nc(SCC(=O)Nc2cc(S(=O)(=O)N3CCOCC3)ccc2Cl)nc(C)c1C | -3 | -3 | 11* | -1 | -3 | 1
COc1cccc(C(=O)N(CN2CCCC2=O)c2cccc(Cl)c2)c1 | -1 | 3 | 11* | 6 | -2 | 0
COC(=O)[C@]12C[C@H](CC(=O)NCCC(C)C)C(=O)N(Cc3ccc(Cl)cc3Cl)C1=C[C@H](C(C)(C)C)O[C@@H]2C | 3 | . | 0 | 3 | . | .
O=C(CNC(=O)c1ccc(Br)o1)NC12CC3CC(CC(C3)C1)C2 | 9 | -1 | 9.9* | 4 | 1 | 4
CC(C)NC(=O)C1CCN(C(=O)C(C(=O)c2ccccc2)n2cc(Cl)ccc2=O)CC1 (stereo not drawn) | 0 | 2 | -2 | 1 | . | .
O=C(CSCc1ccc(F)cc1)Nc1ccc(F)cc1 | 0 | -5 | 2 | 1 | . | .
O=C(OCC#CCSc1nnc(-c2cccs2)o1)c1ccc(F)cc1 | -13 | . | 1 | -6 | . | .
Cc1ccc(C)c(NC(=O)CSc2nc3[nH]ncc3c(=O)[nH]2)c1 | 1 | 2 | -1 | -2 | . | .
SMILES | HGIII-sPLA2 inh | DAGLB inh | PLC-gamma1 inh | PLCb3 inh | PLCg1 ctr | PLCb3 confirm
Cc1ccc(/C=C/C(=O)NCc2cccs2)cc1 | -3 | -13 | 8 | 13* | -7 | -1
OCC(O)CN1CCCC1 (stereo not drawn) | 4 | . | 1 | -9 | . | .
COc1ccc(CC(=O)NCC2CCCN(Cc3cccc(C(F)(F)F)c3)C2)cc1 (stereo not drawn) | -2 | 3 | 11* | -3 | -7 | 0
C[N+]1([O-])[C@@H]2Cc3cc4c(cc3[C@@H]1Cc1cc3c(cc12)OCO3)OCO4 (stereo partly drawn) | 12 | 0 | 1 | 12* | -2 | -4
C/C(=C/c1c[n+](Cc2ccc3c(c2)OCO3)c(N)[nH]1)Cn1[nH]c(=O)n(-c2ccccc2)c1=O | 3 | . | -4 | -2 | . | .
Cc1cc(C)c(NC(=O)Nc2ccccc2)c(Cl)c1 | 6 | -4 | 7 | 13* | -6 | 0
O=C(N/N=C\c1ccc(Cl)cc1)C1=NOC2COC3(CCN(c4ccc([N+](=O)[O-])cc4)CC3)OCC12 (stereo not drawn) | 8 | 5 | 14* | 13* | -19 | -24
O=C(OCC#CCSc1nnc(-c2cccc3ccccc23)o1)c1ccc(OC(F)(F)F)cc1 | 4 | . | -3 | -4 | . | .
Cc1cc2ncn(S(=O)(=O)N3CCOCC3)c2cc1C | 0 | 1 | 6 | 14* | -2 | -2
Cc1ccc(S(=O)(=O)N2CCOCC2)cc1NC(=O)c1cc2c(s1)CCC2 | -10 | -1 | 10* | 3 | -6 | -2
O=C(NCC(c1ccccc1)c1ccccc1)[C@H](Cc1c[nH]c2ccccc12)NC1(C(=O)NC2CCCCC2)CCCC1 | 3 | . | 3 | -2 | . | .
Cc1ccc(/C=C/C(=O)NCc2cccs2)c(C)c1 | -1 | -7 | 2 | -7 | . | .
O=C(NCC(=O)N(c1cccnc1)C(C(=O)NC1CCCCC1)c1ccccc1F)c1ccco1 (stereo not drawn) | 3 | 1 | 11* | 5 | 2 | 1
CCOC(=O)Cc1csc(SCC(=O)c2c(N)n(CC(C)C)c(=O)n(C)c2=O)n1 | 0 | -3 | 10* | 0 | -2 | 2
O=C(Nc1cccc([N+](=O)[O-])c1)Nc1ccc2c(c1)OCCO2 | -20 | 4 | 10* | -1 | 1 | 3
CC(=O)N1C[C@@H](c2c[nH]c3ccccc23)C=C[C@H]1C(=O)NS(=O)(=O)c1ccc(C)cc1 | -34 | . | 53* | -17 | 48* | -16
CCNC(=O)C1(C)CCN1C(=O)CCc1cccc(Cl)c1 (stereo not drawn) | -3 | . | 14* | 8 | -8 | -4
